Measured values from PubChem BioAssay.
Activity calls are given as the source filed them. Unless noted, no rule for the calls is given here.

Tests used:
[1] = resazurin metabolic signal in HepG2 cells – cell-based, resazurin fluorescence, 24 h, PK04 Diversity Set, profiling panel (AID 1172); conditions: HepG2 viability, higher = more signal
[2] = budding yeast growth changes without added modifier – OD600, strain BY4716, 24 h, basal condition, primary screen (AID 1173); conditions: S. cerevisiae BY4716 growth, OD600, 24 h; higher = more signal, called active from +8 up or from −8 down
[3] = viability profiling in MM1S myeloma cells – cell-based, resazurin fluorescence, basal, 24 h, PK04 Diversity Set, profiling panel (AID 1174); conditions: higher = more signal, called active from +8 up or from −8 down;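 also: MM1S multiple myeloma cell line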
[4] = biological target: Dihydroorotate dehydrogenase (quinone), mitochondrial (Plasmodium falciparum (isolate 3D7)) (UniProt Q08210); test: inhibition of P. falciparum DHODH – biochemical, C-terminal His tag, absorbance 600 nm, primary screen (AID 1175); conditions: PfDHODH enzyme, DCIP absorbance 600 nm; higher = more signal, called active from +8 up or from −8 down;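 also: recombinant parasite enzyme with a five histidine tag at its C terminus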
[5] = inhibition of PAO1 biofilm formation – strain PAO1, LB-PBS medium, absorbance 600 nm, primary screen (AID 1176); conditions: P. aeruginosa PAO1 growth/biofilm, A600, 12 h; higher = more signal
[6] = growth modulation of vineyard yeast isolate – strain RM11-1a, OD600, basal, 24 h, primary screen (AID 1177);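 also: cultures grown under basal conditions with no added stressor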; conditions: S. cerevisiae RM11-1a growth, OD600, 24 h; higher = more signal, called active from +8 up or from −8 down
[7] = growth of efflux-deficient E. coli DRC39 – strain DRC39, OD650, 24 h, E. coli filamentation inducers, primary screen (AID 1178);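 also: growth measured as culture turbidity by optical density at 650 nm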; conditions: E. coli DRC39 acrAB, higher = more signal, called active from +8 up or from −8 down
[8] = growth of efflux-deficient E. coli DRC39 – strain DRC39, OD650, 48 h, E. coli filamentation inducers, primary screen (AID 1179);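 also: screen aims at cell division blockers that make cells filament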; conditions: E. coli DRC39 delta-acrAB growth, higher = more signal, called active from +8 up or from −8 down
[9] = viability profiling in RPMI8226 myeloma cells – cell-based, resazurin fluorescence, basal, 24 h, PK04 Diversity Set, profiling panel (AID 1180); conditions: higher = more signal;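 also: RPMI8826 multiple myeloma cell line at 5000 cells per well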
[10] = biological target: E3 ubiquitin-protein ligase XIAP (Homo sapiens) (UniProt P98170); test: small molecules binding XIAP protein – biophysical, small-molecule microarray, fluorescence 635 nm, primary screen (AID 1181); conditions: higher = more signal;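 also: score merges 667 nm emission and signal to noise over triplicate slides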
[11] = system: XIP peptide (Xip251-270) binding; test: XIP fragment 251-270 binding compounds – biochemical, small-molecule microarray, fluorescence 635/667 nm, 0.1 µg/mL protein, primary screen (AID 1182); conditions: fluorescent protein binding, 635 nm, higher = more signal, called active from +8 up or from −8 down
XIP peptide (Xip251-270) = test: compounds binding XIP fragment 251-270 – biochemical, small-molecule microarray, fluorescence 635/667 nm, 0.5 µg/mL protein, primary screen (AID 1183); conditions: fluorescence 635 nm, higher = more signal
[12] = blood-stage malaria parasite viability loss – strain 3D7, DAPI fluorescence, 100 nL, primary screen (AID 1184);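 also: parasites grown inside human red blood cells in medium with human serum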; conditions: P. falciparum 3D7 growth, 3 d, higher = more signal
[13] = biological target: Homeobox protein Hox-A13 (Mus musculus) (UniProt Q62424); test: disruptors of Hoxa13 oligonucleotide interaction – biochemical, fluorescence polarization, labeled oligonucleotide, primary screen (AID 1185); conditions: Hoxa13:DNA binding, 15 min, higher = more signal, called active from +8 up or from −8 down
[14] = blockers of DNA damage checkpoint Chk1 activation – imaging, HeLa, hydroxyurea, phospho-Chk1 antibody, percent positive cells, primary screen (AID 1186); conditions: hydroxyurea-induced phospho-Chk1 immunofluorescence imaging, higher = more signal
[15] = blockers of DNA damage checkpoint Chk1 activation – imaging, HeLa, hydroxyurea, phospho-Chk1 nuclear intensity, primary screen (AID 1187); conditions: hydroxyurea-induced phospho-Chk1 immunofluorescence imaging, higher = more signal

Chain of E3 ubiquitin-protein ligase XIAP (Homo sapiens) (P98170 whole entry, looked up, the tested form may be a part): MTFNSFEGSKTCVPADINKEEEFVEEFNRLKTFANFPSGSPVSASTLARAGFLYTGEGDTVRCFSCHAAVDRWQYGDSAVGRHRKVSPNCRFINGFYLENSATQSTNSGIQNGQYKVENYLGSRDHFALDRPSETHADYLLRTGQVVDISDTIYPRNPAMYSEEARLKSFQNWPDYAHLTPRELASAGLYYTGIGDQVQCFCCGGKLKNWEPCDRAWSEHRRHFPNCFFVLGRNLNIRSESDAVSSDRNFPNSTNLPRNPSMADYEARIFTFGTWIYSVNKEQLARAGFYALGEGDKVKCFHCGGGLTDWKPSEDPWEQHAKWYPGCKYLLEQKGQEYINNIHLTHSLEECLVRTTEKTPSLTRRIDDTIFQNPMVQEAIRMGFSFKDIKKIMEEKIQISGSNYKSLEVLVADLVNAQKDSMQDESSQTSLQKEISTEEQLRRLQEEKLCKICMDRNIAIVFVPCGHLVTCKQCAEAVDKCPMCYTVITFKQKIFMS
Chain of Dihydroorotate dehydrogenase (quinone), mitochondrial (Plasmodium falciparum (isolate 3D7)) (Q08210 whole entry, looked up): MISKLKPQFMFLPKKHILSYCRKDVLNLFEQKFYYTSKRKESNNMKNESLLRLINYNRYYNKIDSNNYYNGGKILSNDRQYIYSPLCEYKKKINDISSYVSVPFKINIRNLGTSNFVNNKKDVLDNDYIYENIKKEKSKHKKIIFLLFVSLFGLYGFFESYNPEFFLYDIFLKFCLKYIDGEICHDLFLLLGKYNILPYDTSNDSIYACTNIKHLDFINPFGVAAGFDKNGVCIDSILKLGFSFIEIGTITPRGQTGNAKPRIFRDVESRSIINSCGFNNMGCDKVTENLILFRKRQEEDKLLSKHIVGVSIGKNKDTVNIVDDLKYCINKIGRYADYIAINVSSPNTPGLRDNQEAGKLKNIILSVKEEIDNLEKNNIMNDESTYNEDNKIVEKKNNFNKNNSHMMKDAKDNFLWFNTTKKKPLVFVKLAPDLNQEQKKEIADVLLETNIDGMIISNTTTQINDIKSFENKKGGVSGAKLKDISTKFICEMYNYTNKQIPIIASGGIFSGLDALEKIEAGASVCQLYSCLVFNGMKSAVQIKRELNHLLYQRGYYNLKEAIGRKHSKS
Chain of Homeobox protein Hox-A13 (Mus musculus) (Q62424 whole entry, looked up): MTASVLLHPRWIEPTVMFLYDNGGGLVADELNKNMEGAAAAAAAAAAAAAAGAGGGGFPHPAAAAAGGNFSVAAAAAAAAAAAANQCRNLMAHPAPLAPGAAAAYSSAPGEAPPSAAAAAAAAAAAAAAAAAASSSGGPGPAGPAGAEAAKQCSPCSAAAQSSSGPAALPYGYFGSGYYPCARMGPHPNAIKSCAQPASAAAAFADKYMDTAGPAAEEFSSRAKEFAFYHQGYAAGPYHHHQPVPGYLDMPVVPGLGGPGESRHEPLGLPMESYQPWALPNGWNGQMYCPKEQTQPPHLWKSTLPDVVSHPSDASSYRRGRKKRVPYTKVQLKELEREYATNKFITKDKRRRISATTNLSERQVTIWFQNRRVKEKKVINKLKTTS

| Structure (SMILES) | z-score [1] | z-score [2] | z-score [3] | composite z-score [4] | z-score [5] | z-score [6] | z-score [7] | z-score [8] | z-score [9] | composite z-score [10] | composite z-score [11] | composite z-score (XIP peptide (Xip251-270)) | z-score [12] | z-score [13] | z-score [14] | z-score [15] |
| --- | --- | --- | --- | --- | --- | --- | --- | --- | --- | --- | --- | --- | --- | --- | --- | --- |
| CCOc1cc(C(O)C2C=CC3C(=O)N(c4ccccc4)C(=O)C3N2Nc2ccc([N+](=O)[O-])cc2)ccc1O (centres undefined) | -0.506 | -0.571 (inactive) | -0.669 (inactive) | 0.377 (inactive) | 0.878 (inactive) | -0.864 (inactive) | -0.763 (inactive) | -0.709 (inactive) | -0.901 | -0.127 | -0.394 (inactive) | 0.546 | -1.76 | -5.51 (inactive) | 0.555 (inactive) | -0.452 (inactive) |
| Cc1ccc([C@H]2[C@H](C(=O)O)[C@H](Sc3ccccc3)[C@@H](C(C)C)N2S(=O)(=O)c2ccc(C)cc2)cc1 | -1.15 | -0.138 (inactive) | -0.498 (inactive) | 0.184 (inactive) | 0.0362 (inactive) | -0.528 (inactive) | -1.44 (inactive) | -0.292 (inactive) | -1.39 | 0.603 | 2.49 (inactive) | 0.787 | -0.619 | -6 (inactive) | 0.237 (inactive) | -0.0069 (inactive) |
| CCOC(=O)C[C@H]1[C@H](OC(=O)c2ccc(-c3ccccc3)cc2)[C@@H](NC(=O)Cc2ccc(OC)cc2)c2cc(OCCCO)ccc2N1C(=O)c1ccc2ccccc2n1 | -0.458 | -0.533 (inactive) | -0.607 (inactive) | -0.236 (inactive) | 0.055 (inactive) | -0.586 (inactive) | -0.536 (inactive) | -0.485 (inactive) | -0.893 | 0.091 | -0.0562 (inactive) | 0.111 | 0.351 | -2.51 (inactive) | -0.42 (inactive) | -0.0198 (inactive) |
| COc1ccc(CCNC(=O)[C@@]2(Sc3ccc(C)cc3)CC(=O)N(Cc3ccccc3Cl)[C@@H]2c2ccc(CO)cc2I)cc1 | 0.254 | -4.37 (inactive) | -2.75 (inactive) | -0.725 (inactive) | 0.379 (inactive) | -1.37 (inactive) | 0.853 (inactive) | 1.36 (inactive) | -1.71 | 0.0512 | 0.259 (inactive) | 0.391 | -0.694 | -2.24 (inactive) | 0.351 (inactive) | 0.606 (inactive) |
| O=C1N(CCS(=O)(=O)c2ccccc2)Cc2ccccc2[C@H]2OC(c3ccc(OCCCO)cc3)=N[C@@]12CCS(=O)(=O)c1ccccc1 | 0.759 | 1.83 (inactive) | 0.935 (inactive) | -0.796 (inactive) | 0.0533 (inactive) | 3.07 (inactive) | 1.69 (inactive) | 1.09 (inactive) | -0.124 | -0.15 | 2.05 (inactive) | 0.81 | -2.09 | -0.483 (inactive) | -0.44 (inactive) | -0.346 (inactive) |
| CCCCC=C[C@@H](NC(=O)c1cccs1)c1ccccc1 | 0.327 | 0.822 (inactive) | -0.321 (inactive) | 0.0375 (inactive) | 0.191 (inactive) | 1 (inactive) | 0.659 (inactive) | 0.955 (inactive) | -1.95 | -0.0426 | -0.0837 (inactive) | -0.513 | -0.414 | -3.05 (inactive) | -0.483 (inactive) | -0.695 (inactive) |
| CCCN1C(=O)[C@@]2(CCC(=O)OC(C)(C)C)N=C(c3ccc(OCCCO)cc3)O[C@H]2c2ccccc21 | 0.803 | -1 (inactive) | -1.86 (inactive) | -0.0393 (inactive) | 0.717 (inactive) | 0.992 (inactive) | 0.923 (inactive) | 0.178 (inactive) | -3.16 | 0.0223 | 0.317 (inactive) | 0.563 | -2.31 | -3.53 (inactive) | -0.0458 (inactive) | 0.261 (inactive) |
| CC(C)(C)N1CC=CC23O[C@@H]4/C=C\CCCOC(=O)C4[C@H]2C(=O)N(CCO)[C@@H]3C1=O (some centres undefined) | -0.636 | 0.0998 (inactive) | -0.0023 (inactive) | -0.252 (inactive) | 0.18 (inactive) | 0.338 (inactive) | -0.599 (inactive) | -0.814 (inactive) | -0.053 | -0.142 | -0.0146 (inactive) | 0.368 | -1.38 | -4.95 (inactive) | 0.205 (inactive) | 0.299 (inactive) |
| C=CCNC(=O)[C@@H]1[C@H]2C(=O)O[C@H](c3ccccc3)[C@H](c3ccccc3)N2[C@H](c2ccc(OCCO)cc2)[C@@]12C(=O)Nc1ccccc12 | 0.61 | -1.67 (inactive) | -0.0761 (inactive) | -2.04 (inactive) | 3.15 (inactive) | -0.412 (inactive) | 1.34 (inactive) | 0.548 (inactive) | -0.0855 | 0.0192 | 0.0997 (inactive) | 0.371 | -1.09 | -4.6 (inactive) | -0.122 (inactive) | -0.303 (inactive) |
